Source: PubChem (several laboratories)
Shown are actives, neighbours in structure and some others; about 2.1% of the full set was active somewhere.
ugtP null kill = growth inhibition of S. aureus ugtP deletion strain; growth inhibition, % (concentration not given with the values); S. aureus RN4220 ugtP deletion, OD600 growth, 16 h; 330,000 tested, 0.54% active; AID 1259309; in the data active = growth inhibition above about 68%;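 note: plate controls were untreated wells for no effect and antibiotic for full effect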
CCHF vOTU inh-1 = blocks the CCHF virus ovarian tumor domain protease | AID 651958 | inhibition, % at 11.5 µM | CCHFV vOTU protease, Pep-AMC fluorescence | 370,000 tested, 0.55% active; note: 0% = vehicle wells with enzyme and 100% = no enzyme wells
Sa RN4220 lethal = S. aureus RN4220 growth inhibition; AID 1259311; OD600, 16 h; 330,000 tested, 0.33% active; inhibition, % (no concentration beside the values); in the data active = inhibition above about 85%;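 note: plate controls were untreated cells for no effect and reference antibiotic for full effect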
PrP 5UTR inh = inhibition of PrP 5' UTR reporter expression. 340,000 tested, 0.35% active. inhibition, % (concentration not given with the values). AID 488862. cell-based PrP 5' UTR mRNA reporter, plate reader; in the data active = inhibition above about 52%; note: 0 = median of the neutral control wells
PrPC TRFRET = inhibitors of human cell surface prion protein PrPC; inhibition, % at 13.8 µM; P04156; TR-FRET read-out; 370,000 tested, 0.43% active; AID 720596; in the data active = inhibition above about 24%; note: 0% = median of the test wells and 100% = reference compound wells
PfHsp40 rescue = restores yeast growth despite PfHsp40 toxicity | AID 504582 | 340,000 tested, 0.68% active | S. cerevisiae expressing PfHsp40, growth rescue, ATP luminescence | growth rescue, % at 12.5 µM; in the data active = growth rescue above about 28%, passing the limit was not always enough;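 note: yeast W303a lacking pdr1 and pdr3 grown in galactose medium; growth measured after three days at 30 °C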
PrP UTR cherry = prion 5' UTR mRNA inhibition, cherry-pick retest; shares compounds with PrP 5UTR inh; cell-based prion protein 5' UTR reporter, plate reader; inhibition, % at 2.5 µM; 1,100 tested, 48% active; AID 504592; in the data active = inhibition above about 54%
CCHF vOTU inh-2 = confirmation of CCHF virus vOTU protease inhibitors; Recombinant CCHFV vOTU, Pep-AMC fluorescence; 1,900 tested, 17% active; AID 686976; shares compounds with CCHF vOTU inh-1; inhibition, % at 11.5 µM
PrPC TRFRET cf = confirmation of inhibitors of cell surface human prion protein; shares compounds with PrPC TRFRET; cell surface PrPC level, TR-FRET; inhibition, % at 13.8 µM; 1,500 tested, 65% active; AID 743200; in the data active = inhibition above about 25%
LD9 tox = kills or reduces viability of LD9 cells in PrPc counter-screen. shares compounds with PrPC TRFRET. LD9 cells cytotoxicity, luminescence viability. inhibition, % at 13.8 µM. 1,500 tested, 29% active. AID 743201; in the data active = inhibition above about 9.5%
* hit, by the source's call; nt = not tested or not shown; ! = not active in a repeat. Cut-off read from the data, not from the text of the source, unless noted: active = inhibition above about 30%; inactive = the rest.

SMILES	ugtP null kill	CCHF vOTU inh-1	Sa RN4220 lethal	PrP 5UTR inh	PrPC TRFRET	PfHsp40 rescue	PrP UTR cherry	PrPC TRFRET cf	LD9 tox	others
Cc1sc(NC(=S)NC(=O)c2ccco2)c(C(N)=O)c1C	-5	0	-4	-34	3	-1	nt	nt	nt
COc1ccc(C(=O)N/N=C(\C)c2ccc3c(c2)C2C=CCC2C(c2ccccc2)N3)cc1 (stereo not drawn)	nt	nt	nt	3	nt	0	nt	nt	nt
COC(=O)C12OCC34C(CC5C(C)=C(O)C(=O)CC5(C)C3C(O)C1O)OC(=O)C(OC(=O)/C=C(\C)C(C)C)C24 (stereo not drawn)	nt	4	nt	93*	100*	3	92*	100*	47*
CC1(C)Oc2ccc(C#N)cc2C(N2CCCC2=O)C1O (stereo not drawn)	2	nt	5	nt	nt	nt	nt	nt	nt
CC(=O)OC(C)(C)/C=C/C(=O)C(C)(O)C1[C@H](O)C[C@@]2(C)C3CC=C4C(CC[C@@H](O)C4(C)C)[C@]3(CO)C(=O)C[C@]12C (stereo partly drawn)	14	3	3	81*	30*	-1	90*	33*	3
CC(=O)OC1C(O)C(C)OC(OC2C(OC(=O)C3CCC4C(C3)OC3(CC(OC(=O)/C=C/c5ccccc5)C(C)CO3)C43CO3)OC(C)C(O)C2OC(C)=O)C1O (stereo not drawn)	nt	-1	nt	84*	86*	3	83*	98*	67*
CC[C@@H](C)[C@@H]1CN([C@@H](C)CN2CCC[C@H]2CN2C(N)=NC[C@H]2CC(C)C)C(=N)N1CCc1ccc(Cl)c(Cl)c1	nt	10	nt	-4	2	0	nt	nt	nt
CC1CCN(C(=O)C=Cc2ccc(C(C)(C)C)cc2)CC1	-7	nt	4	nt	nt	nt	nt	nt	nt
C=C1C(=O)O[C@@H]2C[C@@H](C)[C@@H]3C=CC(=O)[C@@]3(C)[C@@H](O)[C@H]12	nt	0	nt	56*	95*	-2	82*	100*	58*
CCN(CC)c1ccc(C(=C2C=CC(=[N+](CC)CC)C=C2)c2ccccc2)cc1	nt	13	nt	56*	85*	-1	88*	90*	99*
CCOC(=O)C1=C(COC(=O)c2sccc2C)NC(=O)NC1C (stereo not drawn)	8	13	7	-3	0	-1	nt	nt	nt
COc1ccc(CC2NCC(O)C2OC(C)=O)cc1 (stereo not drawn)	nt	-2	nt	77*	94*	2	95*	99*	51*
Oc1c(CN2CCCCC2)cc(Br)c2cccnc12	-23	70*	12	23	32*	5	nt	4	16*	CCHF vOTU inh-2=-7
COc1ccc([C@@]23Oc4cc(OC)cc(OC)c4[C@]2(O)[C@H](O)[C@H](C(=O)N(C)C)[C@H]3c2ccccc2)cc1	nt	1	nt	79*	98*	-2	85*	99*	29*
CCC(C)C1NC(=O)C(NC(=O)C(CC(C)C)N(C)C(=O)C2CCCN2C(=O)C(C)O)C(C)OC(=O)C(Cc2ccc(OC)cc2)N(C)C(=O)C2CCCN2C(=O)C(CC(C)C)NC(=O)[C@H](C)C(=O)[C@H](C(C)C)OC(=O)CC1O (stereo partly drawn)	nt	29	nt	94*	97*	-1	96*	98*	64*
O=C(NC1CCCCC1)C(C1CC1)N1CCc2ccccc2C1 (stereo not drawn)	nt	-3	nt	nt	-2	nt	nt	nt	nt
COc1ccc(-n2c(C)cc(C3=NNC(=NC4CC4)SC3)c2C)cc1	17	11	3	-21	10	1	nt	nt	nt
O=C(NN=C/C=C/c1ccc(Br)cc1)c1ccc2c(c1)OCO2	14	nt	7	nt	nt	nt	nt	nt	nt
CC(=O)OC[C@]12CCC(C)=C[C@H]1O[C@@H]1[C@H](O)[C@@H](OC(C)=O)[C@@]2(C)[C@]12CO2	-29	4	-2	90*	88*	nt	97*	99*	59*
CC(=O)OC1C(=O)OCC23CCC4(C)OC4C2OC2CC(OC(=O)C=CC=CC(=O)OCCC1C)C3(C)C21CO1 (stereo not drawn)	nt	5	nt	94*	92*	nt	95*	98*	63*
